Sampled rows, rich in hits. Any-hit rate of the full collection: about 2.9%.
MITF act: activators of MITF-driven TRPM1 promoter activity in SK-MEL-5 cells | SK-MEL-5 TRPM1-promoter luciferase, 24 h; % of positive control, neutral wells = 0 | activation, % at 12.5 µM | 300,000 tested, 0.75% active | AID 588334;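 active = mean activation of at least 80% with every replicate also reaching 80%; inconclusive = mean reaches 80% but some replicate falls short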
N-glyco inh: N-linked glycosylation inhibition | D54 ERlucT glycosylation luciferase reporter, 24 h; percent of 100 nM tunicamycin response | 360,000 tested, 0.23% active | AID 588692 | reporter increase, % at 12.5 µM;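 active = mean luciferase reporter signal, scaled so untreated is 0 and the glycosylation-blocking control 100, at or above a set limit in every replicate; inconclusive = mean reaches the limit but not every replicate does; inactive = mean below the limit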;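 also: luciferase carries N-glycosylation sites so blocking glycosylation raises the light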
PvdQ inh: P. aeruginosa PvdQ acylase inhibition; inhibition, % at 10 µM; purified PvdQ acylase, fluorescence plate reader; AID 488965; 340,000 tested, 0.063% active; in the data active = inhibition above about 30%, passing the limit was not always enough; inconclusive = no clear call, values can overlap the other calls
Vif inh: blocks HIV Vif function | 340,000 tested, 0.35% active | HEK293T cells, Vif self-association by quenched fluorescence, imaging, 24 h | AID 602346 | inhibition, % at 7.49 µM; in the data active = inhibition above about 50%, passing the limit was not always enough; inconclusive = no clear call, values can overlap the other calls; inactive = below about 31%
Wnt act: Wnt/beta-catenin pathway activation. 300,000 tested, 1.2% active. activation, % at 9.35 µM. AID 743398. Wnt/beta-catenin reporter cell assay, activator, plate reader; in the data active = activation above about 30%, passing the limit was not always enough; inconclusive = no clear call, values can overlap the other calls
esBAF inh: inhibitors of esBAF chromatin remodeling in mouse ES cells; 350,000 tested, 2% active; reporter increase, % at 12.5 µM; Bmi1-luciferase knock-in reporter, 24 h; 100% = twice the neutral-well signal; in the data active = activation above about 40%; inconclusive = no clear call, values can overlap the other calls;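 also: a rise in the Bmi1 reporter signal indicates esBAF inhibition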
Each line names hits and unclear results; the compound was inactive in the other large screens.

CCOc1ccccc1NC(=O)CN(c1cc(C)cc(C)c1)S(=O)(=O)c1c(C)noc1C	none
CN(C)C(=O)/C(=C/c1cn(-c2ccccc2)nc1-c1cccc([N+](=O)[O-])c1)NC(=O)c1ccccc1	Wnt act 56.4
C[C@@H]1CN([C@@H](C)CO)C(=O)c2cc(NC(=O)NC3CCCCC3)ccc2O[C@@H](C)CCCCO[C@H]1CN(C)C	none (no result: MITF act, N-glyco inh, PvdQ inh, Vif inh, Wnt act)
COc1ccc(-c2cn3c(C)c(C(=O)NC(C)C)sc3n2)cc1	none
COCC(=O)Nc1ccc2c(c1)C(=O)N(C)C[C@H](OC)[C@@H](C)CN(C(=O)c1cnccn1)[C@@H](C)CO2	none (no result: MITF act, N-glyco inh, PvdQ inh, Vif inh, Wnt act)
CO[C@H]1CN(C)C(=O)c2cc(NC(=O)Nc3ccc(Cl)cc3)ccc2OC[C@@H](C)N(C)C[C@@H]1C	none (no result: MITF act, N-glyco inh, PvdQ inh, Vif inh, Wnt act)
O=C(c1cc2ccccc2oc1=O)N1CCN(c2ccccn2)CC1	none
O=C(NCC1CC1)c1ccc2c3n(nc2c1)-c1ccc(Cl)cc1CO3	esBAF inh 44
Cc1ccc(NC(=O)N2CCC(c3ccccc3)C2)cc1C (stereo not drawn)	MITF act 128, Wnt act 56
C[C@H](CO)N1C[C@H](C)[C@@H](CN(C)C(=O)Nc2ccc3c(c2)OCO3)OCCCC[C@H](C)Oc2ccc(NC(=O)c3ccncc3)cc2C1=O	esBAF inh 54 (no result: MITF act, N-glyco inh, PvdQ inh, Vif inh, Wnt act)
COc1ccc2cc(-c3ccccc3F)ncc2c1	Wnt act 38
COc1ccc(-c2cc3ccccc3cn2)cc1	PvdQ inh inconclusive
COc1ccc(-n2c(C)c(C)c3c(NCCCO)ncnc32)cc1	none
COc1cccc(/C=N/Nc2cc(Cl)nc(C)n2)c1O	none (no result: esBAF inh)
COc1ccc(C(=O)OCC(=O)c2cc(OC)ccc2OC)c(OC)c1	none (no result: Wnt act)
Clc1cccc(Cc2c(-c3cccc(Br)c3)nc3ccc(Cl)cn23)c1	none (no result: MITF act, PvdQ inh, Vif inh)
CCCOC1CCCN(C(=O)c2cc(COc3c(F)cccc3F)on2)C1 (stereo not drawn)	esBAF inh 89
COc1ccc(OCCOC(=O)Nc2ccccc2)cc1	none (no result: Wnt act)
COc1ccc(OCC(=O)Nc2cccc(-c3nc4ccccc4o3)c2)cc1	esBAF inh 51 (no result: MITF act, Wnt act)
O=C(Nc1ccc(C(F)(F)F)cc1)c1ccccc1Br	esBAF inh 55
COc1ccc2nc(NC(C)=O)sc2c1	Wnt act inconclusive (no result: Vif inh)
Cc1ccc2c(CN3CCC(C)CC3)cc(=O)oc2c1C	MITF act 93, esBAF inh inconclusive
COc1cccc(NC(=O)CC(=O)c2ccccc2)c1	Wnt act 33, esBAF inh inconclusive
COc1ccc(C2=Cc3ccc(OC(C)=O)cc3OC2)cc1	MITF act 103, esBAF inh 78
c1ccc2c(-c3nc(-c4ccncc4)no3)cccc2c1	esBAF inh 46 (no result: Wnt act)
Cc1cccc(N2CCN(C(=O)c3cc4ccccc4oc3=O)CC2)c1C	Vif inh 68 (no result: MITF act)
C[C@H](CO)N1C[C@H](C)[C@H](CN(C)Cc2ccc(C(=O)Nc3ccccc3N)cc2)Oc2ccc(NC(=O)Cc3cn(C)c4ccccc34)cc2C1=O	none (no result: MITF act, N-glyco inh, PvdQ inh, Vif inh, Wnt act)
O=Cc1c[nH]c2ccc(OCc3ccccc3)cc12	none
C[C@@H]1CN([C@@H](C)CO)C(=O)c2cccc(NC(=O)Nc3ccc(C(F)(F)F)cc3)c2O[C@@H]1CN(C)C(=O)NC1CCCCC1	none (no result: MITF act, N-glyco inh, PvdQ inh, Vif inh, Wnt act)
COCCNC(=O)c1ccc2c3n(nc2c1)-c1ccccc1CO3	esBAF inh 53
c1cc(-c2cc3nc(NCC4CC4)ccn3n2)ccc1OCCN1CCOCC1	esBAF inh 45.9 (no result: MITF act, PvdQ inh)
O=C(Nc1ccc(C(F)(F)F)cc1)N[C@H]1CC[C@@H](CCNC(=O)c2ccccc2F)O[C@H]1CO	none (no result: MITF act, N-glyco inh, PvdQ inh, Vif inh, Wnt act)
Cc1ccc(S(=O)(=O)N2CCCC(C(=O)Nc3cccnc3)C2)cc1 (stereo not drawn)	none (no result: MITF act, Wnt act)
COCc1ccc(C(=O)N(C)CC2CCCN(CCc3ccc(Cl)cc3)C2)o1 (stereo not drawn)	none
Cc1ccc(NC(=O)CCOc2ccccc2)cc1	MITF act 90.2, esBAF inh 55.9
Oc1[nH]c(=S)sc1C=C1N=c2ccccc2=N1	Wnt act 42 (no result: MITF act, Vif inh)
O=C(Nc1cccnc1)c1cc(-c2ccc(Br)cc2)on1	Wnt act 50 (no result: MITF act)
CCC(=O)C1CCCN(C(=O)CCc2nnc(C3(c4ccc(Cl)cc4)CCC3)o2)C1 (stereo not drawn)	esBAF inh 50
